# According to PMC7862700, “An all-to-all approach to the identification of sequence-specific readers for epigenetic DNA modifications on cytosine”:
# Key:
# Assay in all cases: DAPPL (digital affinity profiling via proximity ligation, sequencing); 10 mM Tris-HCl pH 7.5, 50 mM NaCl, 1 mM DTT, 4% glycerol, room temperature, 30 min; GST-TFs on glutathione beads, 16-mer random dsDNA library, 0.1% formaldehyde crosslink after washing; high values mean tight binding
# Details in all cases: protein: recombinant; tags: N-terminal GST; dsDNA, one strand shown
# ELK1 = biological target: T1, ELK1 (Homo sapiens, UniProt P19419 1-428)
# T1 sequence: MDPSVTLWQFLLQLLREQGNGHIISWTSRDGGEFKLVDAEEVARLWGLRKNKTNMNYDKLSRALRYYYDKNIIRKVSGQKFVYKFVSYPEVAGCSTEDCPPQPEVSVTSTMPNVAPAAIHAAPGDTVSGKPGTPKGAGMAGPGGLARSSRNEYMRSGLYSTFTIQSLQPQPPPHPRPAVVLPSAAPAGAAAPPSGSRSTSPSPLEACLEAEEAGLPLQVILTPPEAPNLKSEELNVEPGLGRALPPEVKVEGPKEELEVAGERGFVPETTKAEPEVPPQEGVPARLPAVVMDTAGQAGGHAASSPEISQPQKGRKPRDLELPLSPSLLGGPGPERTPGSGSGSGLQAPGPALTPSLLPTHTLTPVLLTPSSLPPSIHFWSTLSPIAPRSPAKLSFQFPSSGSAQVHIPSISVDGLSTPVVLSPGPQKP
# Outline: (§1)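 Pools were built from human transcription factors expressed in yeast as GST fusions, captured on glutathione beads and DNA-barcoded, along with a tag-only sample. Incubation with 200 nmole of a 16-mer random double-stranded DNA library lasted 30 min at room temperature in Tris/NaCl/DTT/glycerol buffer, and was followed by washing, 0.1% formaldehyde crosslinking, proximity ligation, PCR amplification and Illumina NextSeq500 sequencing. Binding signal is the quotient of each hexamer's read frequency for a factor and its frequency for the tag-only sample.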
# GABPA = biological target: T2, GABPA (Homo sapiens, UniProt Q06546 1-454)
# T2 sequence: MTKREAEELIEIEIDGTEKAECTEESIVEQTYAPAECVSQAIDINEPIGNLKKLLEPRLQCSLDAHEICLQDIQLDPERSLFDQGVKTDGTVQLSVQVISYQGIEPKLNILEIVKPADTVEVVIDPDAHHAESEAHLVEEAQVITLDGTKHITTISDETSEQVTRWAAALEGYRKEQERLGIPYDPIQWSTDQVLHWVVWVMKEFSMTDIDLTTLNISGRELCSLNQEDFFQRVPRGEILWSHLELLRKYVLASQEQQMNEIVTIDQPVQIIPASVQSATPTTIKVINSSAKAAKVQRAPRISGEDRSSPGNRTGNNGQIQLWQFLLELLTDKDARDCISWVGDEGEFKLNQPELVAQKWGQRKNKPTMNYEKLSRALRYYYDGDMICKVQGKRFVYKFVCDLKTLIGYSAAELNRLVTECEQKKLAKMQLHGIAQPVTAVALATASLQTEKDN
# Outline: as §1
# ERG = biological target: T3, ERG (Homo sapiens, UniProt P11308 1-479)
# T3 sequence: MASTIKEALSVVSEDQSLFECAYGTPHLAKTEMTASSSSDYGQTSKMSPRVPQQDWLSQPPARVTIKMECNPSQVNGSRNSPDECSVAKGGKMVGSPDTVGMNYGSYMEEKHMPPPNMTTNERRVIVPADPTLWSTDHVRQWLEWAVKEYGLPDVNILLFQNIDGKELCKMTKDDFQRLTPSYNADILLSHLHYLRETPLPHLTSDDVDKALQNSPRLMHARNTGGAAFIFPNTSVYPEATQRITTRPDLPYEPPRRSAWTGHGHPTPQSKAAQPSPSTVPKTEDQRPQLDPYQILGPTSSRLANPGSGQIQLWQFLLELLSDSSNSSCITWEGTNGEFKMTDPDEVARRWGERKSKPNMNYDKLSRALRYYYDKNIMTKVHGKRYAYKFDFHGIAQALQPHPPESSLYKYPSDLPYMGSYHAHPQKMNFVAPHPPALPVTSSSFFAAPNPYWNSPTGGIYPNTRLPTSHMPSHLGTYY
# Outline: as §1
# ELF1 = ELF1 (Homo sapiens, UniProt P32519 1-619)
# Chain of ELF1 (P32519 whole entry): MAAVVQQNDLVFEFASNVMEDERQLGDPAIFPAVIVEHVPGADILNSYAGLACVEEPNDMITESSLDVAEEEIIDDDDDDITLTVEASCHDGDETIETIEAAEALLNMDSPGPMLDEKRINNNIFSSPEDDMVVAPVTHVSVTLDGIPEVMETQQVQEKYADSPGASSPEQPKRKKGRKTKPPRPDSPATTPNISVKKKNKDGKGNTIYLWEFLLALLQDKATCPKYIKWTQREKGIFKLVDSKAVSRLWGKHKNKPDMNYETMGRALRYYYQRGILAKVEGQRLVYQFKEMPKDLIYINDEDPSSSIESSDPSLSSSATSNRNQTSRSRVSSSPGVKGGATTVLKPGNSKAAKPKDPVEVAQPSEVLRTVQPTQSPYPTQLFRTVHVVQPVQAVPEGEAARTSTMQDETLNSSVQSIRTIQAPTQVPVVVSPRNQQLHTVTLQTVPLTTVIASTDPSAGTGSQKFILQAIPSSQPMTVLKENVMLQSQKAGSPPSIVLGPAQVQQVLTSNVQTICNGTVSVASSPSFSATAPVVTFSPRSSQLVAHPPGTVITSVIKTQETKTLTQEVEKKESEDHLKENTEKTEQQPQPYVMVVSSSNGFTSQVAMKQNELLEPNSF
# Outline: as §1
# EHF = biological target: T4, EHF (Homo sapiens, UniProt Q9NZC4 1-300)
# T4 sequence: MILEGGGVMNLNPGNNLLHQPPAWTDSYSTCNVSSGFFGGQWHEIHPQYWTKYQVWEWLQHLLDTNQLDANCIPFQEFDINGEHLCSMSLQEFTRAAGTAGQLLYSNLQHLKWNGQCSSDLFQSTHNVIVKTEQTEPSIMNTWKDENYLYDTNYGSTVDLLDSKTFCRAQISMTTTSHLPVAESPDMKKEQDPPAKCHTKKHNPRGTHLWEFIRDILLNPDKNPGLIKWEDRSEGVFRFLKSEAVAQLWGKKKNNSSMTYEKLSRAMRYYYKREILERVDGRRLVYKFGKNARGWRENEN
# Outline: as §1
# SPI1 = SPI1 (Homo sapiens, UniProt P17947 1-270)
# Outline: as §1
# SPIB = SPIB (Homo sapiens, UniProt Q01892 1-262)
# Chain of SPIB (Q01892 whole entry): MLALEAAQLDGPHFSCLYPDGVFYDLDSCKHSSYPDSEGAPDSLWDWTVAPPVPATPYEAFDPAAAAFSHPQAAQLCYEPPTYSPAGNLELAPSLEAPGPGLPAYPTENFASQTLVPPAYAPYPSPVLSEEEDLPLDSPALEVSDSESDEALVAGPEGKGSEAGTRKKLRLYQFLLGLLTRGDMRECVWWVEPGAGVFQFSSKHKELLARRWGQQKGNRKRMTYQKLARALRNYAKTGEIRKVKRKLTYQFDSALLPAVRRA
# Outline: as §1
# FEV = biological target: T5, FEV (Homo sapiens, UniProt Q99581 1-238)
# T5 sequence: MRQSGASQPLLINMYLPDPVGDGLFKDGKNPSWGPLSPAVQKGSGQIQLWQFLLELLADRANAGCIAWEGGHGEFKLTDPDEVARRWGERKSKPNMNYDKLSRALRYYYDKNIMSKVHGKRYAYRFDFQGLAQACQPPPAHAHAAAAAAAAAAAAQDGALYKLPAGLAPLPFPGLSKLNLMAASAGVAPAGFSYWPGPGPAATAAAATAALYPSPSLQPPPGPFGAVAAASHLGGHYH
# Outline: as §1
# ETV5 = ETV5 (Homo sapiens, UniProt P41161 1-510)
# Chain of ETV5 (P41161 whole entry): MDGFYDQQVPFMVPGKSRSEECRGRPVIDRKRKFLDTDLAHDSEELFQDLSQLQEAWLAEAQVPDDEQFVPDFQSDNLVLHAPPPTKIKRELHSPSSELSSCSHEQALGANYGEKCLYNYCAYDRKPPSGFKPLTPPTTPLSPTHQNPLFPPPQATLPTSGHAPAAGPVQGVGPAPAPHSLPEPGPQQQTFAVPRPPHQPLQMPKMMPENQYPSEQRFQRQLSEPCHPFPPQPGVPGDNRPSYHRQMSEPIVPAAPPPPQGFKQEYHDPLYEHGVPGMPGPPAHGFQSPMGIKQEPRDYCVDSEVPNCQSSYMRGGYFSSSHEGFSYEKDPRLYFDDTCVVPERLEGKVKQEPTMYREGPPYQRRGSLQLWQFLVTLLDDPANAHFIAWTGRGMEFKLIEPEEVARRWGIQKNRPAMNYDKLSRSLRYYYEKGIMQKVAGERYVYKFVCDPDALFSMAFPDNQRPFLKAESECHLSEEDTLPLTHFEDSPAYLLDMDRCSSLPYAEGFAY
# Outline: as §1
# ELF4 = ELF4 (Homo sapiens, UniProt Q99607 1-663)
# Chain of ELF4 (Q99607 whole entry): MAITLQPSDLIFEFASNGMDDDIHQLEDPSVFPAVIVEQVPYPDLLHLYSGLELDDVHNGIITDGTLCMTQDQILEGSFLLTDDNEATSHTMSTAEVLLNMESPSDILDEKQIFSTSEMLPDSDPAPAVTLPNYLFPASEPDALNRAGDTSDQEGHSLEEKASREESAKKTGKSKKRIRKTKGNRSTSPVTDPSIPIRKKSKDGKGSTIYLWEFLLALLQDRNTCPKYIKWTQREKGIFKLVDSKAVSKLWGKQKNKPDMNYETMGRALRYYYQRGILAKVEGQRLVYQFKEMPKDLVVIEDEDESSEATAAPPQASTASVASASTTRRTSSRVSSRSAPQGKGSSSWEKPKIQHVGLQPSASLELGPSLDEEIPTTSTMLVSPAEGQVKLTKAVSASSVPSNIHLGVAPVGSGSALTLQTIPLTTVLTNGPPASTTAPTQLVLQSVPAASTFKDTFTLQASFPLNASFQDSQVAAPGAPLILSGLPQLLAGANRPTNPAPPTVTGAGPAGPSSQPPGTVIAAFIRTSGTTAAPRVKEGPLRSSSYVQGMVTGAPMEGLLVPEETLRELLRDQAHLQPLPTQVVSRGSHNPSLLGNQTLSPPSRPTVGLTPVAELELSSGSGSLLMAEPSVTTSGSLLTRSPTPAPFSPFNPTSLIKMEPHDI
# Outline: as §1
# ELK4 = biological target: T6, ELK4 (Homo sapiens, UniProt P28324-2 1-405)
# T6 sequence: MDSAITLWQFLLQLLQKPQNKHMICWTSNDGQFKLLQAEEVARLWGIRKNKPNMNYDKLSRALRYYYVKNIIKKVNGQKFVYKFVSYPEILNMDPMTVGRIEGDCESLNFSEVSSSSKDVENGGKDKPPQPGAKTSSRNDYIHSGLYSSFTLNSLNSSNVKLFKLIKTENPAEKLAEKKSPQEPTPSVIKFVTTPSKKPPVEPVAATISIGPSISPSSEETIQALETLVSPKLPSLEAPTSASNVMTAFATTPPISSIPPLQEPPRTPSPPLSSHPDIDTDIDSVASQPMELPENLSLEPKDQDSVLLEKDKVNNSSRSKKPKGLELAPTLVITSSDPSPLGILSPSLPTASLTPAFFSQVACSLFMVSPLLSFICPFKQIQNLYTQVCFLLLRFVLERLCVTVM
# Outline: as §1
# ELF3 = biological target: T7, ELF3 (Homo sapiens, UniProt P78545 1-371)
# T7 sequence: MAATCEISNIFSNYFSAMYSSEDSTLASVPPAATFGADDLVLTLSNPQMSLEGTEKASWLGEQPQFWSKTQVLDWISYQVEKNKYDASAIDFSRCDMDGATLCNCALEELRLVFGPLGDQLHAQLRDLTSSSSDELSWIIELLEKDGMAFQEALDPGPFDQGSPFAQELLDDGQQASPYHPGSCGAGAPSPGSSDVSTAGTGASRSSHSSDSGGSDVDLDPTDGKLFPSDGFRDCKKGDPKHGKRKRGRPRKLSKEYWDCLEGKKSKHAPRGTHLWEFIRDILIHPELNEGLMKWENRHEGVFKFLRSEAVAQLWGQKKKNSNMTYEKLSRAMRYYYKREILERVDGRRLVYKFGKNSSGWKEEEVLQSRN
# Outline: as §1
# ETV1 = ETV1 (Homo sapiens, UniProt P50549 1-477)
# Chain of ETV1 (P50549 whole entry): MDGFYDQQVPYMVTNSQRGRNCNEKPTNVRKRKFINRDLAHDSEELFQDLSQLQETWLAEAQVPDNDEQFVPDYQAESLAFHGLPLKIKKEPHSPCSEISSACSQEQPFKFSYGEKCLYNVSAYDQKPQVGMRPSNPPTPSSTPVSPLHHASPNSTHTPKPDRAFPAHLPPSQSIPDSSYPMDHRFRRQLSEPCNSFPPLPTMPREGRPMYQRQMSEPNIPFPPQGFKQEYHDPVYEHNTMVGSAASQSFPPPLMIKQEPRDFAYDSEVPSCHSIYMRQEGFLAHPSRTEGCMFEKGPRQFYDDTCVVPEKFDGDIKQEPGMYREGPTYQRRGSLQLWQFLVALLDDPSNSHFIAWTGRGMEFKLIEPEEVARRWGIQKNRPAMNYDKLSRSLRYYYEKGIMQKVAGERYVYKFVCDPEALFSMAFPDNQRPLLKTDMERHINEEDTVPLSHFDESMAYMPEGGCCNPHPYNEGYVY
# Outline: as §1
# ERF = biological target: T8, ERF (Homo sapiens, UniProt P50548 1-548)
# T8 sequence: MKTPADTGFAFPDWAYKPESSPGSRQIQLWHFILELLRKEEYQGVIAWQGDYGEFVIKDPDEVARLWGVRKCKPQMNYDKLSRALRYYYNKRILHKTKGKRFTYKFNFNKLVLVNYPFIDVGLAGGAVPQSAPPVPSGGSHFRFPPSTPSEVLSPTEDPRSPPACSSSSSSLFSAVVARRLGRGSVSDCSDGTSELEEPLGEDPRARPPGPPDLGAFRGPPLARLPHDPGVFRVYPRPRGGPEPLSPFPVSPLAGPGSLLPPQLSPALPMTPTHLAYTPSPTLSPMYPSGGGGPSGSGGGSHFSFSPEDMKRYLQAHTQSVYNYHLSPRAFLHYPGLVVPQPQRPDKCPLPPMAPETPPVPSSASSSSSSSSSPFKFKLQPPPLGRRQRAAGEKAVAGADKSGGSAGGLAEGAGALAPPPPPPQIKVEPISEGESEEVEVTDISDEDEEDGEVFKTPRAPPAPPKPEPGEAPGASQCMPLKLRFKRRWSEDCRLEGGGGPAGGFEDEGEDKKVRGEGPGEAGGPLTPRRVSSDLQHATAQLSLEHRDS
# Outline: as §1
# ETV3L = biological target: T9, ETV3L (Homo sapiens, UniProt Q6ZN32 1-361)
# T9 sequence: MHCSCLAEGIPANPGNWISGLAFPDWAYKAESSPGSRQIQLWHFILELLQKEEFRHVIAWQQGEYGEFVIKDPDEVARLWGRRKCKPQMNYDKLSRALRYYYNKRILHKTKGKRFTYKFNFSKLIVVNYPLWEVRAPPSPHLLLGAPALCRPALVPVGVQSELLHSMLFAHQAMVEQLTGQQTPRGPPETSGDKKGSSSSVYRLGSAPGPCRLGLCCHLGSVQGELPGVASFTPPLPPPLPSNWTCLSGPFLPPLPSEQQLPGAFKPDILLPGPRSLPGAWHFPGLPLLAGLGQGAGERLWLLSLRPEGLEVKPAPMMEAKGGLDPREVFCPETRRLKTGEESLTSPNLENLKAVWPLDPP
# Outline: as §1
# ETS2 = biological target: T10, ETS2 (Homo sapiens, UniProt P15036 1-469)
# T10 sequence: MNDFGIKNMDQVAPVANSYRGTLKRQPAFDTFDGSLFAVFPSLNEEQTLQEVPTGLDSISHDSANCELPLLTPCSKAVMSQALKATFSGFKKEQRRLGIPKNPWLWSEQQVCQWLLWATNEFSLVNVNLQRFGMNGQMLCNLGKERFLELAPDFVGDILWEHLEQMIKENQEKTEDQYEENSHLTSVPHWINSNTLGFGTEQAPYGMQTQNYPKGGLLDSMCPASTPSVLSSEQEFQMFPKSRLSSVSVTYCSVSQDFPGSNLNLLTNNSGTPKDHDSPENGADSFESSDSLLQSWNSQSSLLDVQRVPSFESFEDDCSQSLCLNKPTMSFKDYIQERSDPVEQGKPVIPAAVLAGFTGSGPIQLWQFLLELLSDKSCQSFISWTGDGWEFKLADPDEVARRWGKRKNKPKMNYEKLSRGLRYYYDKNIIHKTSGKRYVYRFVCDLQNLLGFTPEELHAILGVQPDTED
# Outline: as §1
# SPDEF = biological target: T11, SPDEF (Homo sapiens, UniProt O95238 1-335)
# T11 sequence: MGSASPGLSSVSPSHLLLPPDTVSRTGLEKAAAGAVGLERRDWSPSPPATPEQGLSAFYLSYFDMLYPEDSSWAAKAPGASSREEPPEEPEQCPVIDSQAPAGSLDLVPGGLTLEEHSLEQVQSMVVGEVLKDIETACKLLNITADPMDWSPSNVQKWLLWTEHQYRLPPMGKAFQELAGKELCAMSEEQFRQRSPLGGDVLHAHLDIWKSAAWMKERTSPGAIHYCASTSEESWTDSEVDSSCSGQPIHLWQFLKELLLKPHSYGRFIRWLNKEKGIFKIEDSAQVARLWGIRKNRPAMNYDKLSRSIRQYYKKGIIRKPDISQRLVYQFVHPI
# Outline: as §1
# ETV7 = biological target: T12, ETV7 (Homo sapiens, UniProt Q9Y603 1-341)
# T12 sequence: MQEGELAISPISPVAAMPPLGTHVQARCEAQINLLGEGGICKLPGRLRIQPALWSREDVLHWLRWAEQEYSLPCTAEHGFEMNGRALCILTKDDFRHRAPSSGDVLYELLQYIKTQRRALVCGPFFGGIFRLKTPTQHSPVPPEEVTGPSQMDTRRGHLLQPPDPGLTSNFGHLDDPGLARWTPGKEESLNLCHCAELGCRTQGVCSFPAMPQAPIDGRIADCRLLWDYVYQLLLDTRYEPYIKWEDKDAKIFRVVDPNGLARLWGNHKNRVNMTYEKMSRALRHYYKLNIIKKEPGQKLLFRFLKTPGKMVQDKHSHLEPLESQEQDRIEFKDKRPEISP
# Outline: as §1
# ETV3 = biological target: T13, ETV3 (Homo sapiens, UniProt P41162-2 1-143)
# T13 sequence: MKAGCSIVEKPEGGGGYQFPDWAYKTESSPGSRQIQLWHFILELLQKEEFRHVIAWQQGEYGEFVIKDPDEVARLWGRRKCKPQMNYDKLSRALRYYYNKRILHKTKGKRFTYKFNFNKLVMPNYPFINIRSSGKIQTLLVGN
# Outline: as §1
# ETV6 = ETV6 (Homo sapiens, UniProt P41212 1-452)
# Chain of ETV6 (P41212 whole entry): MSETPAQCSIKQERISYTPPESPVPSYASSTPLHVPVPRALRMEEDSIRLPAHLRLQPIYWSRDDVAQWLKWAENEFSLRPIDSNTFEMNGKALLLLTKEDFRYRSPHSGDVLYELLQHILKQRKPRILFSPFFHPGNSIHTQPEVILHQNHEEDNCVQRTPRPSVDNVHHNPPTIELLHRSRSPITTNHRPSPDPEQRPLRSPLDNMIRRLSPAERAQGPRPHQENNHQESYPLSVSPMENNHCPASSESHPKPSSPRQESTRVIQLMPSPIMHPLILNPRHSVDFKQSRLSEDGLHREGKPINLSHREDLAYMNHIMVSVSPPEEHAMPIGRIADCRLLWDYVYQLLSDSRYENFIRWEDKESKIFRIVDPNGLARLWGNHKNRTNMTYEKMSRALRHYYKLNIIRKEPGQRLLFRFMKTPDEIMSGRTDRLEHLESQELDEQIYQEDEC
# Outline: as §1
sequence,measurement,setting,value
CGTAAA,binding signal,ELK1,"1.12 fold enrichment (6-mer frequency, TF over GST control)"
same,binding signal,GABPA,"1.23 fold enrichment (6-mer frequency, TF over GST control)"
same,binding signal,ERG,"1.13 fold enrichment (6-mer frequency, TF over GST control)"
same,binding signal,ELF1,"1.07 fold enrichment (6-mer frequency, TF over GST control)"
same,binding signal,EHF,"1.13 fold enrichment (6-mer frequency, TF over GST control)"
same,binding signal,SPI1,"1.09 fold enrichment (6-mer frequency, TF over GST control)"
same,binding signal,SPIB,"1.08 fold enrichment (6-mer frequency, TF over GST control)"
same,binding signal,FEV,"1.04 fold enrichment (6-mer frequency, TF over GST control)"
same,binding signal,ETV5,"1.14 fold enrichment (6-mer frequency, TF over GST control)"
same,binding signal,ELF4,"1.11 fold enrichment (6-mer frequency, TF over GST control)"
same,binding signal,ELK4,"1.05 fold enrichment (6-mer frequency, TF over GST control)"
same,binding signal,ELF3,"1.12 fold enrichment (6-mer frequency, TF over GST control)"
same,binding signal,ETV1,"1 fold enrichment (6-mer frequency, TF over GST control)"
same,binding signal,ERF,"1.09 fold enrichment (6-mer frequency, TF over GST control)"
same,binding signal,ETV3L,"1.09 fold enrichment (6-mer frequency, TF over GST control)"
same,binding signal,ETS2,"1.14 fold enrichment (6-mer frequency, TF over GST control)"
same,binding signal,SPDEF,"1.09 fold enrichment (6-mer frequency, TF over GST control)"
same,binding signal,ETV7,"1.08 fold enrichment (6-mer frequency, TF over GST control)"
same,binding signal,ETV3,"1.14 fold enrichment (6-mer frequency, TF over GST control)"
same,binding signal,ETV6,"1.17 fold enrichment (6-mer frequency, TF over GST control)"
